Reference: PubChem BioAssay AID1159580 (chemical genetic matrix, 2015)
About 2,000 (36%) of roughly 5,500 compounds were called active. Roughly 18% stayed inconclusive and do not appear here. No stated cut-off is given here; in the data, active means normalized growth mostly below about 0.91 (no sharp cut-off); inconclusive means no clear call, values can overlap the other calls; inactive means mostly above about 0.92. The list shows a part of the results.

Test: chemical genetic growth profiling, strain panel (AID 1159580);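 further: tested at 20 µM; growth read once vehicle control cultures reached saturation at 30 °C; 1 = growth at the plate median or of vehicle wells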
Conditions: S. cerevisiae deletion strains, growth OD

Measured: normalized growth

COc1ccc2c(=O)ccoc2c1
inactive: locus YAL013W, strain DEP1, stronger effect = lower value 1.02 | locus YAL021C, strain ccr4, stronger effect = lower value 1.02 | locus YAL026C, strain drs2, stronger effect = lower value 1.02 | locus YAL030W, strain snc1, stronger effect = lower value 1.01 | locus YBL061C, strain skt5, stronger effect = lower value 1.01 | locus YBR009C, strain hhf1, stronger effect = lower value 1.02 | locus YBR021W, strain FUR4, stronger effect = lower value 0.979 | locus YBR023C, strain chs3, stronger effect = lower value 1.02 | locus YBR171W, strain sec66, stronger effect = lower value 1.04 | locus YBR229C, strain ROT2, stronger effect = lower value 1.01 | locus YBR231C, strain swc5, stronger effect = lower value 1.01 | locus YBR279W, strain paf1, stronger effect = lower value 1.02 | locus YCL011C, strain gbp2, stronger effect = lower value 1.02 | locus YCL016C, strain dcc1, stronger effect = lower value 1.02 | locus YCL029C, strain bik1, stronger effect = lower value 1.01 | locus YCL061C, strain MRC1, stronger effect = lower value 1.02 | locus YCL069W, strain vba3, stronger effect = lower value 1.02 | locus YCR088W, strain abp1, stronger effect = lower value 1.03 | locus YDL005C, strain med2, stronger effect = lower value 1.02 | locus YDL035C, strain GPR1, stronger effect = lower value 1 | locus YDL040C, strain nat1, stronger effect = lower value 1.02 | locus YDL074C, strain BRE1, stronger effect = lower value 1.02 | locus YDL101C, strain DUN1, stronger effect = lower value 1.02 | locus YDL134C, strain PPH21, stronger effect = lower value 1.02 | locus YDL185W, strain tfp1, stronger effect = lower value 1.01 | locus YDL192W, strain arf1, stronger effect = lower value 1.01 | locus YDR001C, strain nth1, stronger effect = lower value 1.02 | locus YDR069C, strain doa4, stronger effect = lower value 1.02 | locus YDR101C, strain arx1, stronger effect = lower value 0.995 | locus YDR137W, strain rgp1, stronger effect = lower value 1.03 | locus YDR150W, strain NUM1, stronger effect = lower value 1.03 | locus YDR159W, strain sac3, stronger effect = lower value 1.04 | locus YDR162C, strain NBP2, stronger effect = lower value 1.02 | locus YDR195W, strain ref2 1.08 | locus YDR297W, strain sur2, stronger effect = lower value 1.02 | locus YDR318W, strain mcm21, stronger effect = lower value 0.992 | locus YDR334W, strain swr1, stronger effect = lower value 1.02 | locus YDR335W, strain msn5, stronger effect = lower value 1.02 | locus YDR388W, stronger effect = lower value 1.01 | locus YDR392W, strain spt3, stronger effect = lower value 1.04 | locus YDR502C, strain sam2, stronger effect = lower value 1.01 | locus YEL003W, strain gim4, stronger effect = lower value 1.02 | locus YEL037C, strain rad23, stronger effect = lower value 1.02 | locus YEL061C, strain CIN8 (second series), stronger effect = lower value 1.02 | locus YEL061C, strain CIN8, stronger effect = lower value 1.01 | locus YER015W, strain faa2, stronger effect = lower value 1.03 | locus YER016W, strain bim1, stronger effect = lower value 1.02 | locus YER110C, stronger effect = lower value 1.01 | locus YER111C, strain swi4, stronger effect = lower value 1.01 | locus YER155C, strain BEM2 (second series), stronger effect = lower value 1 | locus YER155C, strain BEM2, stronger effect = lower value 1.02 | locus YER167W, strain BCK2, stronger effect = lower value 1.04 | locus YFR010W, strain ubp6, stronger effect = lower value 1.03 | locus YGL078C, strain dbp3, stronger effect = lower value 1.02 | locus YGL086W, strain mad1, stronger effect = lower value 1.01 | locus YGL167C, strain pmr1, stronger effect = lower value 1.03 | locus YGL173C, strain kem1, stronger effect = lower value 1.02 | locus YGL227W, strain vid30, stronger effect = lower value 1.03 | locus YGL240W, strain doc1, stronger effect = lower value 1.02 | locus YGL248W, strain PDE1, stronger effect = lower value 1.02 | locus YGL253W, strain hxk2, stronger effect = lower value 1.02 | locus YGR078C, strain PAC10, stronger effect = lower value 0.997 | locus YGR135W, strain pre9, stronger effect = lower value 0.978 | locus YGR229C, strain SMI1, stronger effect = lower value 1.04 | locus YGR252W, strain gcn5, stronger effect = lower value 0.825 | locus YHR013C, strain ard1, stronger effect = lower value 1.08 | locus YHR027C, strain rpn1, stronger effect = lower value 1.03 | locus YHR030C, strain SLT2, stronger effect = lower value 1.02 | locus YHR079C, strain IRE1 (second series), stronger effect = lower value 0.998 | locus YHR094C, strain hxt1, stronger effect = lower value 1.01 | locus YHR129C, strain ARP1, stronger effect = lower value 1.01 | locus YHR142W, strain chs7, stronger effect = lower value 1.03 | locus YHR200W, strain rpn10, stronger effect = lower value 0.997 | locus YIL066C, strain RNR3, stronger effect = lower value 1.01 | locus YIL073C, strain SPO22, stronger effect = lower value 1.04 | locus YIL125W, strain kgd1, stronger effect = lower value 1.02 | locus YIR030C, strain dcg1, stronger effect = lower value 1.01 | locus YJL092W, strain hpr5, stronger effect = lower value 1.02 | locus YJL095W, strain BCK1 (second series), stronger effect = lower value 1.02 | locus YJL095W, strain BCK1, stronger effect = lower value 0.991 | locus YJL115W, strain asf1, stronger effect = lower value 1.01 | locus YJL129C, strain trk1, stronger effect = lower value 1.06 | locus YJL134W, strain LCB3, stronger effect = lower value 1.02 | locus YJL154C, strain vps35, stronger effect = lower value 1.03 | locus YJL164C, strain tpk1, stronger effect = lower value 1.03 | locus YJL166W, strain qcr8, stronger effect = lower value 1.02 | locus YJL168C, strain set2, stronger effect = lower value 1.01 | locus YJL187C, strain SWE1 (second series), stronger effect = lower value 1.01 | locus YJL187C, strain SWE1, stronger effect = lower value 1.02
